High-throughput results: PubChem BioAssay, National Center for Advancing Translational Sciences (NCATS)
Pf growth 96h = Primary qHTS for delayed death inhibitors of the malarial parasite plastid, 96 hour incubation | Potency, µM (titrated, usually from 28.7 µM), hits mostly inhibitors | P. falciparum luciferase reporter growth, 96 h | actives 6.9% (n = 320,000)
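Luminescence readout: decreased luciferase signal marks inhibited growth of reporter-expressing P. falciparum in infected red cells (2% hematocrit, 0.05% parasitemia final), exposed to compound two generations (96 h, 37 C, 5% CO2).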
HCV inh = qHTS Assay for Inhibitors of Hepatitis C Virus (HCV); Huh7.5.1 HCVcc-Cre infection, luciferase reporter, 44 h; Potency, µM (highest dose often 41.8 µM), hits mostly inhibitors; actives 3.4% (n = 340,000)
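Seed cells (1,000/well) for 4 h; treat with compound and infect with HCVcc-Cre, moi about 0.5. Incubate 44 h, then detect luciferase activity.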
SARS PLP yeast = qHTS of Yeast-based Assay for SARS-CoV PLP; AID 485353, 2010; Potency, µM (titrated, usually from 32.9 µM), usual class: activators; S. cerevisiae expressing SARS-CoV PLpro, growth rescue; actives 0.19% (n = 330,000); calls by dose curve; further: nearly all actives have a fitted effect of over 55% in size
AMA1 RON2 block = qHTS for Inhibitors of AMA1-RON; Towards Development of Antimalarial Drug Lead: Primary Screen; AlphaScreen AMA1-biotinylated RON2 peptide binding; Potency, µM (doses to about 58.2 µM), actives largely listed as inhibitors; actives 0.2% (n = 360,000); Plasmodium falciparum AMA1 (3D7) - RON2 peptide interaction; AID 720542, 2013; further: nearly all actives have a fitted effect of over 45% in size
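AMA1 (3D7) with his tag at 25 nM final met compounds first, then biotinylated RON2 peptide at 25 nM; detection used donor plus acceptor beads, 10 µg/mL apiece, read by AlphaScreen after 30 min at room temperature.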
Pf growth 48h = Primary qHTS for delayed death inhibitors of the malarial parasite plastid, 48 hour incubation; actives 5.9% (n = 310,000); P. falciparum luciferase growth in erythrocytes, 48 h; AID 504832, 2011; Potency, µM (top dose mostly 28.7 µM), most hits filed as inhibitors
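Luminescence readout; reporter = integrated firefly luciferase in P. falciparum. RBC culture at 2% hematocrit, 0.1% parasitemia final, 37 C/5% CO2; decreased signal taken as growth inhibition.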
NS1 function inh = qHTS Assay for Inhibitors of Influenza NS1 Protein Function; Potency, µM (doses to about 46.1 µM); actives 0.4% (n = 270,000); calls by dose curve; further: actives are rising curves; nearly all actives have a fitted effect of over 50% in size
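Read-out: OD600 growth recovery of NS1-expressing budding yeast. Cells grown overnight at 30C in -URA glucose medium, washed, resuspended and diluted 1:100 in 2% galactose assay medium, pH 6.0. Same strain lacking NS1 served as positive control.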
A number is an active result; i = inactive; ? = inconclusive; nt = not tested or not shown; [ ] = remark or other dose. Shown are actives, neighbours in structure and some others; about 12% of the full set was active somewhere. Unless noted, the call rests on the fitted dose curve; in most records, active means well fitted curve in the direction sought with a large enough effect; inconclusive means small, poorly fitted or top-dose-only effect, or another doubt; inactive means no such curve, though single readings can be large; an effect the other way counts as inactive or inconclusive.

SMILES	Pf growth 96h	HCV inh	SARS PLP yeast	AMA1 RON2 block	Pf growth 48h	NS1 function inh
CCN1CCCC1CNC(=O)c1ccc2c(c1)NC(=O)/C(=C\c1ccc(C)cc1)S2 (stereo unspecified)	?	6.31µM	i	i	?	i
Cc1ccc(S(=O)(=O)C2(C(=O)N3CCCCCC3)CC2)cc1	4.15µM	i	i	i	i	i
CC1(C)C(c2cccs2)=NC(c2ccccc2)N1O (stereo unspecified)	9.3µM	i	i	i	i	i
CCOC(=O)c1cn2nc(Oc3ccc(C#N)cc3)ccc2n1	i	i	i	i	i	i
COc1cccc(NC(=O)CN(C)S(=O)(=O)c2ccc3c(c2)CCC(=O)N3)c1	7.4µM	i	i	i	i	i
CC(=O)c1ccc(S(=O)(=O)Oc2ccc(-c3ccc(C(=O)O)cc3)cc2)cc1	i	i	i	i	i	i
COc1cc(CCC(=O)Nc2nccs2)cc(OC)c1OC	i	i	i	i	i	i
COc1ccc(OC)c(C2=NOC(C(=O)Nc3ccccc3SC)C2)c1 (stereo unspecified)	?	i	i	i	nt	i
CCOc1cc(/C=N/O)cc(Cl)c1OC	?	11µM	i	i	i	i
O=C(C[C@H]1C/C=C\CC[C@@H](Cc2ccc(F)cc2)C(=O)OCCNC1=O)NCCO	nt	i	i	i	nt	nt
Cc1ccc(-n2c(CCc3ccccc3)n[nH]c2=S)cc1C	i	i	i	i	?	?
CCCNC(=O)c1ccc(N2CCC3(CC2)CC(c2cccc(Br)c2)=NO3)c(NC(=O)c2cccc(OC)c2)c1	8.3µM	?	i	i	?	nt
Cc1ccc(C)c(C(O)c2ncc(-c3ccc(F)cc3)[nH]2)c1 (stereo unspecified)	nt	nt	nt	i	nt	nt
CCCCC(OC(=O)CN1C(=O)COc2ccccc21)C(=O)NC1CCCCC1 (stereo unspecified)	i	i	i	i	i	i
ClC(CCN1CCN(Cc2ccccc2)CC1)c1ccccc1 (stereo unspecified)	nt	i	nt	i	nt	nt
COc1ccc(NC(=O)C2Cc3ccccc3CN2C(=O)c2ccco2)cc1 (stereo unspecified)	i	i	i	i	i	i
COc1cc(C)c(COc2ncnc3ccccc23)cc1OC	i	i	i	i	?	i
COc1ccc(C2CN=NC2C(=O)c2ccccc2)cc1 (stereo unspecified)	9.3µM	i	i	i	15µM	i
Cc1c(C(=O)N(Cc2ccncc2)CC2CCCO2)oc2c(F)cccc12 (stereo unspecified)	10µM	i	i	i	i	i
C=CCSc1nc2c(c(C3CC=CCC3)c1C#N)CCC2 (stereo unspecified)	8.3µM	i	i	?	?	i
CCOC(=O)c1c(S(=O)(=O)N2CCN(c3ccc(C(C)=O)cc3)CC2)c(C)n(C)c1C	i	i	i	i	i	i
COc1ccc(CCNc2ncnc3cc(OC)c(OC)cc23)cc1OC	i	10µM	i	i	13µM	i
CC(C)C(=O)N1CCC2(CC1)Oc1ccc(F)cc1C(=O)C21CC(c2cccnc2)=NO1 (stereo unspecified)	i	nt	i	nt	i	i
CCOC(=O)c1oc2ccccc2c1CN1CCCCC1	?	i	i	i	i	nt
O=C1c2sc3nc4n(c(=O)c3c2CCC1Br)CCCCC4 (stereo unspecified)	9.3µM	i	i	i	?	i
COc1ccc(NC(=O)COC(=O)CCc2ccc(S(=O)(=O)N3CCOCC3)cc2)c(OC)c1	nt	i	i	i	nt	nt
